Results published in PubChem BioAssay (NCI).
The panel holds about 79,000 compounds, 15% with a hit somewhere; the sample as a whole holds those more often. The source made the active and inactive calls. Rule as the data show it: active = growth inhibition above about 70%; inactive = the rest.

Key:
[1] = NCI Yeast Anticancer Drug Screen. Data for the rad50 strain (AID 155);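 also: 0% = growth of vehicle-only cultures of the same strain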; conditions: S. cerevisiae rad50 strain growth inhibition, hits give high values
Method in brief: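 Relative growth inhibition (compound vs vehicle) was measured in yeast with a defined repair-gene alteration.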

[2] = NCI Yeast Anticancer Drug Screen. Data for the mec2-1 strain (AID 157); conditions: S. cerevisiae mec2-1 strain, hits give high values
Method in brief: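 Yeast mec2-1 mutant treated with compound. Readout: growth inhibition vs vehicle controls.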

[3] = NCI Yeast Anticancer Drug Screen. Data for the sgs1 mgt1 strain (AID 161);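 also: 0% = growth of cultures given vehicle only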; conditions: S. cerevisiae sgs1 mgt1 strain, hits give high values
Method in brief: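 Inhibition of yeast growth, normalised to vehicle-treated controls, is reported for a strain bearing genetic alterations in DNA damage repair.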

[4] = NCI Yeast Anticancer Drug Screen. Data for the cln2 rad14 strain (AID 165);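 also: 0% = growth equal to vehicle treated cultures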; conditions: S. cerevisiae cln2 rad14 strain, hits give high values
Method in brief: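 cln2 rad14 yeast strain; compound exposure; growth inhibition read vs vehicle controls.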

[5] = NCI Yeast Anticancer Drug Screen. Data for the bub3 strain (AID 167); conditions: S. cerevisiae bub3 mutant strain, hits give high values
Method in brief: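 Screening used yeast with an engineered genetic alteration affecting cell cycle control. Compound-exposed cultures were compared with vehicle cultures, and reduced growth was taken as inhibition.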

[6] = NCI Yeast Anticancer Drug Screen. Data for the mlh1 rad18 strain (AID 175); conditions: S. cerevisiae mlh1 rad18 strain growth inhibition, hits give high values
Method in brief: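 Yeast w/ defined DNA-repair lesions; compound exposure; growth vs vehicle controls → % inhibition.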

[7] = at 5.0 µM (retest, dose inferred, filed as 0.5)
[8] = at 50.0 µM (retest, dose inferred, filed as 5.0)

Measured: growth inhibition

CN(C)CC(C)(CN(C)C)C(=O)/C=C/c1ccc(Cl)c(Cl)c1
active: [1]; [8] 98% | [1]; at 50.0 µM 99.7% | [2]; [8] 99% | [2]; at 50.0 µM 99.8% | [3]; [8] 98% | [3]; at 50.0 µM 99.8% | [4]; [8] 99% | [4]; at 50.0 µM 99% | [5]; [8] 100% | [5]; at 50.0 µM 99.5% | [6]; [8] 99% | [6]; at 50.0 µM 99.6%
inactive: [1]; [7] 27% | [2]; [7] 18% | [3]; [7] 38% | [4]; [7] 13% | [5]; [7] 12% | [6]; [7] 41%

N#Cc1cccc(C[P+](c2ccccc2)(c2ccccc2)c2ccccc2)c1
inactive: [1]; [7] 14% | [1]; [8] 45% | [2]; [7] -1% | [2]; [8] 22% | [2]; at 50.0 µM 46% | [3]; [7] 3% | [3]; [8] 38% | [4]; [7] 8% | [4]; [8] 6% | [4]; at 50.0 µM 42.9% | [5]; [7] 4% | [5]; [8] 32% | [5]; at 50.0 µM 45.8% | [6]; [7] 7% | [6]; [8] 30% | [6]; at 50.0 µM 56.8%
active: [1]; at 50.0 µM 78.3% | [3]; at 50.0 µM 75.8%

COc1cc(/C=C/C(=O)c2ccc(O)c(OC)c2)ccc1O
inactive: [1]; [7] 20% | [1]; [8] 38% | [1]; at 50.0 µM 14% | [2]; [7] 16% | [2]; [8] 29% | [2]; at 50.0 µM 47.8% | [3]; [7] 9% | [3]; [8] 26% | [3]; at 50.0 µM 54% | [4]; [7] 8% | [4]; [8] 27% | [4]; at 50.0 µM 34.2% | [5]; [7] 17% | [5]; [8] 67% | [5]; at 50.0 µM 56.1% | [6]; [7] 18% | [6]; [8] 31% | [6]; at 50.0 µM 6.6%

C1=NC(N(Cc2ccccc2)Cc2ccccc2)N(Cc2ccccc2)N1 (configuration not stated)
active: [1]; [8] 95% | [1]; at 50.0 µM 92.4% | [2]; [8] 95% | [2]; at 50.0 µM 93.6% | [3]; [8] 94% | [3]; at 50.0 µM 92.1% | [4]; [8] 95% | [4]; at 50.0 µM 89.8% | [5]; [8] 96% | [5]; at 50.0 µM 92.2% | [6]; [8] 96% | [6]; at 50.0 µM 88.8%
inactive: [1]; [7] 26% | [2]; [7] -1% | [3]; [7] 14% | [4]; [7] -1% | [5]; [7] -14% | [6]; [7] -19%

Cc1c(Cl)c(Cl)cc([N+](=O)[O-])c1Cl
inactive: [1]; [7] 41% | [1]; [8] 49% | [1]; at 50.0 µM 24.9% | [2]; [7] 51% | [2]; [8] 45% | [2]; at 50.0 µM 37.6% | [3]; [7] -5% | [3]; [8] 15% | [3]; at 50.0 µM 46% | [4]; [7] 31% | [4]; [8] 47% | [4]; at 50.0 µM -6.9% | [5]; [7] 11% | [5]; [8] 38% | [5]; at 50.0 µM 52.4% | [6]; [7] 25% | [6]; [8] 46% | [6]; at 50.0 µM 19.4%

N#CCCN(CCC#N)Cc1cc(-c2ccccc2)ccc1O
inactive: [1]; [7] 5% | [1]; [8] 55% | [2]; [7] 1% | [2]; [8] 19% | [2]; at 50.0 µM 55% | [3]; [7] -2% | [3]; [8] 59% | [3]; at 50.0 µM 59.5% | [4]; [7] -8% | [4]; [8] -8% | [4]; at 50.0 µM -14.9% | [5]; [7] 1% | [5]; [8] 44% | [6]; [7] -9% | [6]; [8] 28%
active: [1]; at 50.0 µM 87.5% | [5]; at 50.0 µM 85.2% | [6]; at 50.0 µM 82.2%

CCN(CCN1C(=O)C2CCCCC2C1=O)c1ccc(N=O)c(C)c1 (configuration not stated)
inactive: [2]; [7] 66% | [3]; [7] 28% | [4]; [7] 23% | [5]; [7] 48%
active: [1]; [7] 71% | [1]; [8] 97% | [1]; at 50.0 µM 98.8% | [2]; [8] 99% | [2]; at 50.0 µM 98.8% | [3]; [8] 99% | [3]; at 50.0 µM 97.9% | [4]; [8] 96% | [4]; at 50.0 µM 88.6% | [5]; [8] 98% | [5]; at 50.0 µM 99.1% | [6]; [7] 72% | [6]; [8] 97% | [6]; at 50.0 µM 97.5%

Cc1ccccc1C(=N)c1ccccc1Cc1cccc2ccccc12
inactive: [1]; [7] 9% | [2]; [7] -10% | [3]; [7] -1% | [4]; [7] -11% | [5]; [7] -9% | [6]; [7] 0%
active: [1]; [8] 93% | [1]; at 50.0 µM 92.5% | [2]; [8] 91% | [2]; at 50.0 µM 88.5% | [3]; [8] 92% | [3]; at 50.0 µM 93.2% | [4]; [8] 87% | [4]; at 50.0 µM 78.9% | [5]; [8] 93% | [5]; at 50.0 µM 88.4% | [6]; [8] 91% | [6]; at 50.0 µM 91.2%

COC1=CC(=O)c2ncccc2C1=O
inactive: [1]; [7] 13% | [2]; [7] 6% | [3]; [7] 8% | [4]; [7] -3% | [5]; [7] 2% | [5]; at 50.0 µM 46.6% | [6]; [7] 9%
active: [1]; [8] 92% | [1]; at 50.0 µM 91.8% | [2]; [8] 83% | [2]; at 50.0 µM 78.5% | [3]; [8] 81% | [3]; at 50.0 µM 84.8% | [4]; [8] 93% | [4]; at 50.0 µM 89.2% | [5]; [8] 81% | [6]; [8] 93% | [6]; at 50.0 µM 95.1%
